Experimental findings from PubChem BioAssay (NCATS) are described below.

Experiment [1] can be described thus: AP1 Signaling Pathway (AID 357).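 Further: ME-180 reporter cells stimulated with EGF at its EC50 level; on the % scale 0 is the no-effect control and ±100 the full control effect.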 The conditions noted are these: ME-180 AP-1-bla reporter, EGF-induced, beta-lactamase ratio, 5 h; at 7.69 µM (top of the series) unless noted. The method, boiled down:
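Modulation of EGF-driven AP-1 transcription was assessed with a beta-lactamase reporter in ME-180 cells. Compound and EC50 EGF were co-incubated 5 hours at 37 °C before 2.5-hour CCF4 loading at room temperature and dual-emission reading.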

The nature of experiment [2]: NFAT Signaling Pathway (AID 444).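 Further: carbachol stimulus at about its EC50 of 1 µM final; on the % scale 0 is the no-effect control and ±100 the full control effect.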 The conditions noted are these: Jurkat NFAT-bla M1, carbachol, beta-lactamase ratio, 5 h; at 7.69 µM (top of the series) unless noted. The method, boiled down: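 Read-out: CCF4 FRET ratio (460 nm/530 nm) after 1 h RT dye loading, used for %activity and AC50 from titration series. Cells: Jurkat NFAT-β-lactamase/M1 line, treated with compound plus 1 uM carbachol for 5 h, 37 °C.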

A short description of experiment [3]: Stat Signaling Pathway (AID 446).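 Further: ME-180 cervical cancer cells given 40 pM IL-6 alongside compound; SIE-controlled beta-lactamase reporter measured as 460/530 nm FRET emission ratio; on the % scale 0 is the no-effect control and ±100 the full control effect.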 The conditions noted are these: ME-180 SIE beta-lactamase reporter, IL-6 stimulated, 5 h; at 7.69 µM (top of the series) unless noted. The method, boiled down: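 ME-180 SIE-bla cells; overnight plating; cpd + IL-6 40 pM, 5 h, 37 C; LiveBLAzer 2.5 h RT; 460/530 nm emission ratio. Normalized to 300 pM IL-6 and 125 nM JAK inhibitor controls.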

The target in experiment [4] is Glucocorticoid receptor (Homo sapiens) (UniProt P04150). The experiment is described as follows: GR-GFP Redistribution (AID 450;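 active means compounds whose dose series gives a full or clear partial fitted curve of increased nuclear translocation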; further: potency means the concentration at half of the fitted maximal effect). Particulars: U2OS GR-GFP nuclear translocation, laser cytometry, 2 h.
The target is the same in experiment [5]. The experiment is described as follows: GR-EFC Redistribution (AID 451; calls by dose curve; further: potency means the concentration at half of the fitted maximal effect). The conditions noted are these: CHO-K1 GR-EFC translocation, beta-gal luminescence, 2 h. The method, boiled down: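 Translocation of GR-ED fusion to nuclear EA restores b-gal, read by luminescence after 1 h room-temperature detection. Engineered CHO-K1 biosensor cells, 1,000/well, exposed 2 h at 37 C to titrations up to 46 uM final.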

Experiment [6] addresses Mitogen-activated protein kinase 10 (Mus musculus) (UniProt Q61831). In words: JNK3 AlphaScreen Assay (AID 530).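 Further: kinase came from lysate of stimulated human HepG2 cells; signal reports phosphorylation of biotinylated GST-cJun 1-79 at Ser73 with 10 µM ATP; on the % scale 0 is the no-effect control and ±100 the full control effect.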 The procedure, abridged:
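Compound titrations were preincubated 15 minutes at room temperature with substrate, antibody and pre-activated JNK3-containing HepG2 lysate. Reactions were started with 10 uM ATP and stopped with EDTA-containing bead buffer for AlphaScreen detection.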
Background: Alpha assays give light when donor and acceptor beads are brought close together.

Experiment [7] has as its target 3',5'-cyclic-AMP phosphodiesterase 4B (Homo sapiens) (UniProt Q07343). In words: qHTS Assay for Inhibitors of PDE-IV (AID 607; active means well fitted activation curve with a large enough effect in the main read-out, with a control signal flat, not every such curve was filed as active; further: % of control where 0% means no effect). The method, boiled down: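 ACTOne HEK293 cells carry a modified cAMP-gated CNG channel and express endogenous PDE4; plated 1000 cells/well, compounds up to 22.9 uM final. Membrane-potential dye fluorescence (ex 535/em 590) was read; parental cells received 10 uM forskolin + 100 uM RO 20-1724.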
In general terms: Quantitative high-throughput screening tests each substance at several concentrations.

In experiment [8] the target is Cytochrome P450 2C9 (Homo sapiens) (UniProt P11712). The experiment is described as follows: qHTS Assay for Inhibitors and Substrates of Cytochrome P450 2C9 (AID 883; active means well fitted curve in the direction sought with a large enough effect; an effect the other way counts as inactive or inconclusive; further: on the % scale 0 is the no-effect control and ±100 the full control effect; nearly all actives have a fitted effect of over 60% in size). The method, boiled down: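 Inhibition of CYP2C9 is scored as loss of luminescence, with 57uM sulphaphenazole defining 100% inhibition. Substrate Luciferin-H is used at 100uM, equal to its KM; enzyme at 10nM in 25mM KPO4, 60 min at 37C with NADPH regeneration.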

In experiment [9] the target is Cytochrome P450 2D6 (Homo sapiens) (UniProt P10635). The experiment is described as follows: qHTS Assay for Inhibitors and Substrates of Cytochrome P450 2D6 (AID 891; active means well fitted curve in the direction sought with a large enough effect; an effect the other way counts as inactive or inconclusive;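 further: luciferin methyl ether substrate demethylated by CYP2D6 with NADPH regeneration; on the % scale 0 is the no-effect control and ±100 the full control effect; nearly all actives have a fitted effect of over 60% in size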). The procedure, abridged: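 Human CYP2D6 (5 nM) with 30 uM Luciferin-ME EGE (at Km) in 100 mM KPO4, compound preincubated 10 min, then NADPH regeneration system for 60 min at room temperature. Luciferin read by luminescence; normalized to 1.43 uM quinidine.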

The target in experiment [10] is Cytochrome P450 2C19 (Homo sapiens) (UniProt P33261). The experiment is described as follows: qHTS Assay for Inhibitors and Substrates of Cytochrome P450 2C19 (AID 899; active means well fitted curve in the direction sought with a large enough effect; an effect the other way counts as inactive or inconclusive; further: nearly all actives have a fitted effect of over 60% in size; further: potency means the concentration at half of the fitted maximal effect). The method, boiled down: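 5nM enzyme + 10uM Luciferin-H EGE (=KM), 50mM KPO4; cpd pin-transferred, 10 min 37C; NADPH regen, 60 min 37C; stopped w/ luciferin detection reagent, 20 min; luminescence. Normalized to 57uM ketoconazole (AC100).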

Experiment [11] addresses Muscarinic acetylcholine receptor M1 (Rattus norvegicus) (UniProt P08482). The experiment is described as follows: qHTS Assay for Antagonists of Acetylcholine Muscarinic M1 Receptor: Kinetic Measurement of Intracellular Calcium Response (AID 943; active means well fitted curve in the direction sought with a large enough effect; an effect the other way counts as inactive or inconclusive;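 further: Fluo-4 calcium signal as peak divided by basal fluorescence over 4 min; nearly all actives have a fitted effect of over 75% in size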). The method, boiled down: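 Rat M1-CHO cells, 2000/well, overnight → Fluo-4 no-wash dye with probenecid, 1 h 37C → compound 10 min, room temp → basal read 6 s → carbachol EC80 (100 nM) → 4 min kinetic read; peak/basal.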

The target is the same in experiment [12]. The experiment is described as follows: qHTS Assay for Antagonists of Acetylcholine Muscarinic M1 Receptor: Measurement of IP-One Response (AID 944; active means well fitted curve in the direction sought with a large enough effect; an effect the other way counts as inactive or inconclusive; further: nearly all actives have a fitted effect of over 75% in size). The procedure, abridged:
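M1-CHO (rat), 2000 cells/well, overnight recovery; cpd 10 min; carbachol EC80 (200 nM), 30 min, HEPES buffer + 50 mM LiCl pH 7.4; IP-One HTRF, Ex 337, Em 620/665 nm.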

Experiment [13] has as its target Pyruvate kinase (Leishmania mexicana) (UniProt Q27686). The experiment is described as follows: qHTS Validation Assay for Inhibitors of Leishmania Mexicana Pyruvate Kinase (AID 945; active means well fitted curve in the direction sought with a large enough effect; an effect the other way counts as inactive or inconclusive;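 further: 0% = DMSO only neutral control wells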). The procedure, abridged: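 The enzyme is a highly purified E451W mutant of LmPYK used at 0.2 nM. It converts 0.5 mM PEP and 0.1 mM ADP over 1 h at room temperature; product ATP is quantified by luciferase luminescence relative to DMSO controls.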

The target in experiment [14] is Pyruvate kinase PKM (Homo sapiens) (UniProt P14618). In words: qHTS Assay for Activators of Human Muscle Pyruvate Kinase (AID 954; active means well fitted curve in the direction sought with a large enough effect, not every such curve was filed as active;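 further: 0% = uninhibited enzyme and -100% = no enzyme or full thiadiazolimine inhibition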). The method, boiled down: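 Luminescence from a luciferase ATP-detection/stop reagent reported PKM2 activity. Reactions contained 0.1 nM purified human enzyme, 0.5 mM PEP, 0.1 mM ADP and 7 mM MgCl2 at pH 7.2, run 1 h at RT.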
Experiment [15] has as its target Alpha-galactosidase A (Homo sapiens) (UniProt P06280). In words: Counterscreen for Glucocerebrosidase Inhibitors: qHTS Assay for Human alpha-Galactosidase at pH 4.5 (AID 992; active means well fitted curve in the direction sought with a large enough effect; an effect the other way counts as inactive or inconclusive; further: 0% is about no effect). The procedure, abridged: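 Enzyme at 2 nM final was combined with compound (0.7 nM to 77 uM) and 80 uM 4-methylumbelliferyl alpha-D-galactopyranoside in 50 mM citric acid, 0.005% Tween-20, pH 4.5. After 20 min at room temperature, fluorescence was read (Ex 365/Em 440 nm); AC50 came from Hill fits.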
(A counterscreen serves to expose hits that act by an unwanted route or on another target.)

Experiment [16] concerns the target alpha-glucosidase (Oryza sativa, rice) (UniProt Q653V4). The experiment is described as follows: Counterscreen for Glucocerebrosidase Inhibitors: qHTS Assay for Rice alpha-Glucosidase at pH 5.0 (AID 997; active means well fitted curve in the direction sought with a large enough effect; an effect the other way counts as inactive or inconclusive;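 further: 0% = full activity with enzyme and -100% = basal without enzyme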). The method, boiled down:
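Rice alpha-glucosidase (4 nM final) with 400 uM 4-methylumbelliferyl-alpha-D-glucopyranoside in citrate buffer pH 5.0, 20 min at room temperature, stopped at pH 10; fluorescence 365/440 nm, compounds 0.7 nM–77 uM, AC50 from Hill fits.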

The target in experiment [17] is Guanine nucleotide-binding protein G(i) subunit alpha-1 (Homo sapiens) (UniProt P63096). The experiment is described as follows: qHTS Assay for Inhibitors of RGS12 GoLoco Motif Activity (Green Fluorophore) (AID 879; active means well fitted curve in the direction sought with a large enough effect; an effect the other way counts as inactive or inconclusive;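 further: 0% = labeled peptide with Gαi1 and full inhibition = labeled peptide alone without protein; negative values mean loss of peptide binding seen as reduced polarization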). The method, boiled down:
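Fluorescence polarization assay: 50 nM Gαi1 with 10 nM FITC-labeled RGS12 GoLoco peptide in 10 mM Tris pH 7.5, 150 mM NaCl, 0.1 mM GDP, 0.05% NP40, 10 min at room temperature with compound.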

A short description of experiment [18]: qHTS Assay for Identification of Small Molecule Agonists for Thrombopoietin (TPO) Signaling Pathway (AID 917; active means well fitted curve in the direction sought with a large enough effect; an effect the other way counts as inactive or inconclusive; further: on the % scale 0 is the no-effect control and ±100 the full control effect). The procedure, abridged:
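Luminescence from a Glycoprotein IIb promoter–driven luciferase reporter served as read-out in murine Ba/F3 cells carrying the human TPO receptor. Cells, deprived of IL-3 overnight, received compounds with 26 pM TPO and were incubated 24 hrs at 37 C.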

For experiment [19], the target named is Cytochrome P450 1A2 (Homo sapiens) (UniProt P05177). In words: p450-cyp1a2 (AID 410; calls by dose curve; further: potency means the concentration at half of the fitted maximal effect;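 on activity change, negative = inhibition: -100% = full effect of reference inhibitor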). The procedure, abridged:
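Luminescent readout of luciferin formed from Luciferin-ME by human CYP1A2; data normalized against complete inhibition by 57 uM furafylline. Enzyme 20nM, substrate 100uM at Km, 100mM KPO4 buffer, 60 min reaction at room temperature.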

Values without a mark were called inactive. Records with an inconclusive call do not appear. Activity calls are given as the source filed them. Unless noted, the call rests on the fitted dose curve; in most records, active means well fitted curve in either direction with a large enough effect (not every such curve was filed as active); inconclusive means small, poorly fitted or top-dose-only effect, or another doubt; inactive means flat fitted curve, though single readings scatter.

Glucocorticoid receptor (Homo sapiens), sequence (P04150 whole entry, looked up, the tested form may be a part): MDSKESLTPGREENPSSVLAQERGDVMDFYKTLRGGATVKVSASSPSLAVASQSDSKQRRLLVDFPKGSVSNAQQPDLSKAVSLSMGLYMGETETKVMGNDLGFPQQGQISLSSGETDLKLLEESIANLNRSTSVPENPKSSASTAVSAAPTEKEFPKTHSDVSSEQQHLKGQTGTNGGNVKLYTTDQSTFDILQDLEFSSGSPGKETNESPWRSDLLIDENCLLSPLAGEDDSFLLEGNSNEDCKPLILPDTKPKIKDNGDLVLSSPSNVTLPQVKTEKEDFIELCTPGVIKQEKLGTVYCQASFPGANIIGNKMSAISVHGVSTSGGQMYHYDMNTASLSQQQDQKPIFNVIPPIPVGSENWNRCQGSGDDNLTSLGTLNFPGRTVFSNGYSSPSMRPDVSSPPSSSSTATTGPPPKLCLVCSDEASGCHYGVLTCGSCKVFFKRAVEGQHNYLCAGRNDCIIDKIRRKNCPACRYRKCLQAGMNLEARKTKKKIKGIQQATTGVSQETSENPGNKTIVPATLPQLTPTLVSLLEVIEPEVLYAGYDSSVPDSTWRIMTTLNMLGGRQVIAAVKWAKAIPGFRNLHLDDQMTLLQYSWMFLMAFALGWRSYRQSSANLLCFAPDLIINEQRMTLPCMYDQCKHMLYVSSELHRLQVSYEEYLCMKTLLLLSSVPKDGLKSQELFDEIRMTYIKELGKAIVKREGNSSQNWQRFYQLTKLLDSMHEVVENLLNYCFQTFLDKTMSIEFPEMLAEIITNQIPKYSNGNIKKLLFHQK
Pyruvate kinase PKM (Homo sapiens), sequence (P14618 whole entry, looked up): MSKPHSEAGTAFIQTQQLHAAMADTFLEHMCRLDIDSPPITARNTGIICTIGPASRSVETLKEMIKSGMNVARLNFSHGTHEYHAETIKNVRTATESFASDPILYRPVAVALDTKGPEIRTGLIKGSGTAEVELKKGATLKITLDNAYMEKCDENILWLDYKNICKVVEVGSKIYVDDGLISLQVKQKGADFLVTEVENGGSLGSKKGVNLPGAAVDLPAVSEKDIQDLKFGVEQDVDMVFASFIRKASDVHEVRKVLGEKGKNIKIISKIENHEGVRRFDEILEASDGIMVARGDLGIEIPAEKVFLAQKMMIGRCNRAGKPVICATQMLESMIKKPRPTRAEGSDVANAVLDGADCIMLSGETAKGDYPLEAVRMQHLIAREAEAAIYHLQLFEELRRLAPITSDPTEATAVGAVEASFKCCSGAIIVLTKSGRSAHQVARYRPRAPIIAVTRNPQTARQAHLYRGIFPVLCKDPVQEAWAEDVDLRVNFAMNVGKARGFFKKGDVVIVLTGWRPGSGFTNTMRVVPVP
Alpha-galactosidase A (Homo sapiens), sequence (P06280 whole entry, looked up): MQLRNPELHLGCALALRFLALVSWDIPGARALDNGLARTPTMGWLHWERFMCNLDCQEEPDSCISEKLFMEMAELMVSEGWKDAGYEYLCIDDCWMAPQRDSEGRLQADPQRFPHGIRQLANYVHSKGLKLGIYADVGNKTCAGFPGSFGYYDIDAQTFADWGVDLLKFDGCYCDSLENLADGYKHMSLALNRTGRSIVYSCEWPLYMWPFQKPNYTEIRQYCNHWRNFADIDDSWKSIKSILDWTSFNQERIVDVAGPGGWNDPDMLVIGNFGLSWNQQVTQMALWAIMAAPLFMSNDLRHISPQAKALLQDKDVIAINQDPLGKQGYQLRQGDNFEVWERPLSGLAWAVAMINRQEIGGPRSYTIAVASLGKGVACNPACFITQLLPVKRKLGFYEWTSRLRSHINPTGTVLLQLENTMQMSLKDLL
Pyruvate kinase (Leishmania mexicana), sequence (Q27686 2-499 E452W): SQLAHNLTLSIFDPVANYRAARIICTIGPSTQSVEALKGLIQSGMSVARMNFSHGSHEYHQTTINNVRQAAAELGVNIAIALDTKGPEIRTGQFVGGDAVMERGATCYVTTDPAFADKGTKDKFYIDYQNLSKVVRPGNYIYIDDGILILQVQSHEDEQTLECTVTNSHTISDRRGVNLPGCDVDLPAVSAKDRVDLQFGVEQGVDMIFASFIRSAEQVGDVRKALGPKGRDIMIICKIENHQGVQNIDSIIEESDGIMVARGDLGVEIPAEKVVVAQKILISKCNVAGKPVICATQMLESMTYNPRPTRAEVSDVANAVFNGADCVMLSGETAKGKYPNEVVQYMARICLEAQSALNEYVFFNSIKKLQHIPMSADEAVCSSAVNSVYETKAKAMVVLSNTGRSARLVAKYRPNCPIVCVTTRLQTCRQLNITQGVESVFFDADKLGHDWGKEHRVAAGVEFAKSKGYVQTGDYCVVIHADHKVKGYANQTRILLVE
Muscarinic acetylcholine receptor M1 (Rattus norvegicus), sequence (P08482 whole entry, looked up): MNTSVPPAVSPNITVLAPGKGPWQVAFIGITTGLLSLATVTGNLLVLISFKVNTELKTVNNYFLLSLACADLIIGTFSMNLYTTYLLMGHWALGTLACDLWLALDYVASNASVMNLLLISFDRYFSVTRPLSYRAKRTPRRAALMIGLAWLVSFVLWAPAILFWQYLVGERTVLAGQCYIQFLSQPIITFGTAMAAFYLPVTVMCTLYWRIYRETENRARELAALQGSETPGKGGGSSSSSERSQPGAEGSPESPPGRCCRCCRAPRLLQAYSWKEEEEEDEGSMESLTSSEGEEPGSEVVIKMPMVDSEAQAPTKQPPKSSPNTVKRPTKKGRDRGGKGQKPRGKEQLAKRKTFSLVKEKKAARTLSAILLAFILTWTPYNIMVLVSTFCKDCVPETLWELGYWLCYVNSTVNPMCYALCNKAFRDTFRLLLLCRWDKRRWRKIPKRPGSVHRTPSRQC
3',5'-cyclic-AMP phosphodiesterase 4B (Homo sapiens), sequence (Q07343 whole entry, looked up): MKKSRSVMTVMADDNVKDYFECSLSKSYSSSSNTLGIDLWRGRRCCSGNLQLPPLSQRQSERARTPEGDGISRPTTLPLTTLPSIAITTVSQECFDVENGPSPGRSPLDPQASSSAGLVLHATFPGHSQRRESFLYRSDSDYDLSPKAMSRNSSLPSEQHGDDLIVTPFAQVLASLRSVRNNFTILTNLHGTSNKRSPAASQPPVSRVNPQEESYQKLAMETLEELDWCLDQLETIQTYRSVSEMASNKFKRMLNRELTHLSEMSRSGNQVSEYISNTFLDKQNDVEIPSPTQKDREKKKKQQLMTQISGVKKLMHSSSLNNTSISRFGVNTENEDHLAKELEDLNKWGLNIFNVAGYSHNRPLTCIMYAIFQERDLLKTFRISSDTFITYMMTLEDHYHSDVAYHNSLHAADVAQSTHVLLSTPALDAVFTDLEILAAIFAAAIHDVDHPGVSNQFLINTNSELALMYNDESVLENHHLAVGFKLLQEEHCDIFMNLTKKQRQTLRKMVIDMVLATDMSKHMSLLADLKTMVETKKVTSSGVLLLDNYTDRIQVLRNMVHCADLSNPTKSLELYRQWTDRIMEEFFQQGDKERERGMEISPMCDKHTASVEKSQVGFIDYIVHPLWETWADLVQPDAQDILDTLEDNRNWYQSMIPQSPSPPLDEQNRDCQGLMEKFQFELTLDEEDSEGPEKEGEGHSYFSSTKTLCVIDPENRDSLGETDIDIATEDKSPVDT
Guanine nucleotide-binding protein G(i) subunit alpha-1 (Homo sapiens), sequence (P63096 whole entry, looked up): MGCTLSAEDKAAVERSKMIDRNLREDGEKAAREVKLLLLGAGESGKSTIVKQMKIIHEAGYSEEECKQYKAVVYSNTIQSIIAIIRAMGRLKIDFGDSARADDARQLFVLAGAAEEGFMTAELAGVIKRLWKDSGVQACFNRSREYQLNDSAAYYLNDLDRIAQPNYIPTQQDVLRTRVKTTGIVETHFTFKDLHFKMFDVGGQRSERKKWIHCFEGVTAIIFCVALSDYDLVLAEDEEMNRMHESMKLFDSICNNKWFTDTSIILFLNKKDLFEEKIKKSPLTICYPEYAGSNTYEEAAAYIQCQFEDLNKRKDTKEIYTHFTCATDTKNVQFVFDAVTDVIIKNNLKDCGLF
Cytochrome P450 2C19 (Homo sapiens), sequence (P33261 whole entry, looked up): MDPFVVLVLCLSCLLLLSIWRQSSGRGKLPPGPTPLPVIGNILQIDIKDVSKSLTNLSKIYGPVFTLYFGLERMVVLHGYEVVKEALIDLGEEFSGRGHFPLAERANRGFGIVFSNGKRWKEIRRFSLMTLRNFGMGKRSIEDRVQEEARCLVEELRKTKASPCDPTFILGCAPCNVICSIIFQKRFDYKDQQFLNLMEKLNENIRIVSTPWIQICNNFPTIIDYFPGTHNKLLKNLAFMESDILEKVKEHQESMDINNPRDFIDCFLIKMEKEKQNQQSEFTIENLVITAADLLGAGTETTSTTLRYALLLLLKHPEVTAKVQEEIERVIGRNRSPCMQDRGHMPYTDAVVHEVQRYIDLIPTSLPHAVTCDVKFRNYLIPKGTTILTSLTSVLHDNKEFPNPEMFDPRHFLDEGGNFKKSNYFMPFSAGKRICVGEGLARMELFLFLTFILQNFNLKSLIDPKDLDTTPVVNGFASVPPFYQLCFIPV
Cytochrome P450 1A2 (Homo sapiens), sequence (P05177 whole entry, looked up): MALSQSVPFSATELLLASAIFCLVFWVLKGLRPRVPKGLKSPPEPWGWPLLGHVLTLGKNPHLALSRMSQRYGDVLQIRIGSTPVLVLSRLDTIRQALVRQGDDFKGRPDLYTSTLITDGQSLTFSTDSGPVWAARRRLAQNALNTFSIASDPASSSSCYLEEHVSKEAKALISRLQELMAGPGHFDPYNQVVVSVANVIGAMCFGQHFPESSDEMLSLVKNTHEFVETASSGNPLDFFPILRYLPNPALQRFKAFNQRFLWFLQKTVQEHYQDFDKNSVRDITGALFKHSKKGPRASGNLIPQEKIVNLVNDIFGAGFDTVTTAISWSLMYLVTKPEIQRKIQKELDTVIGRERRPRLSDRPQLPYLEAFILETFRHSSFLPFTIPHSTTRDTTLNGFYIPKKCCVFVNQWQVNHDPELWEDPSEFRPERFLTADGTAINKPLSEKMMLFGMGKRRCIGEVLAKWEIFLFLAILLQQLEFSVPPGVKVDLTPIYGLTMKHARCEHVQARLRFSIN

For `O=C1OC(=O)[C@@H]2[C@@H]1[C@@H]1CC[C@H]2O1`, the activity change, negative = inhibition in experiment [1] was 4.01% [at 38 µM]; in [2] it was 5.96% [at 38 µM]. Further, in experiment [3], the activity, negative = inhibition was -11.3% [at 38 µM]. Besides, the Potency in experiment [4] and in experiment [5] was above 46 µM throughout. The Potency result in [6], in [7], in [8], in [9], in experiment [10] and in [11] was “inactive” throughout. Moreover, the Potency entry in experiment [12] and in experiment [16] was “inactive” throughout. Besides, the outcome in [13], in experiment [14] and in experiment [15] was inactive.

For the compound `O=C(O)C[C@@H](C(=O)O)c1ccccc1[N+](=O)[O-]`, the activity change, negative = inhibition in [1] is 10.5%; in experiment [2], 13%. Moreover, in experiment [3], the activity, negative = inhibition is 6.64%. Besides, in experiment [5], the Potency is above 9.22 µM. Further, the Potency result in experiment [6] and in experiment [7] was “inactive” each time.

In the case of `OC[C@@H]1O[C@H](O)[C@@H](Cl)[C@H](O)[C@@H]1O`, the activity change, negative = inhibition in [1] was -0.164% [at 38 µM]; in [2], 4.5% [at 38 µM]. The activity, negative = inhibition in experiment [3] is 14% [at 38 µM]. Moreover, the Potency in experiment [4] and in experiment [5] was above 46 µM each time. Further, the Potency entry in experiment [7], in experiment [11], in experiment [12] and in [16] was “inactive” throughout. Further, the call in [17], in [18], in [13], in experiment [14] and in experiment [15] was inactive.

For `Oc1ccc2ccccc2c1Cc1c(O)ccc2ccccc12`, the activity change, negative = inhibition in experiment [1] is 0.512%. Besides, the Potency in experiment [19] was 3.98 µM (active); in experiment [4], above 46 µM; in experiment [5], above 9.22 µM; in experiment [10], 0.316 µM (active). The activity, negative = inhibition in experiment [3] is -5.79%. Also, the Potency entry in experiment [6] and in experiment [7] was “inactive” in each case.

Take `NC[C@H](O)C1CCCCCCC1`: the activity change, negative = inhibition in [1] is 3.98% [at 38 µM]. Also, the Potency entry in [19], in experiment [6], in experiment [7], in experiment [11], in experiment [12] and in experiment [16] was “inactive” in each case. The activity, negative = inhibition in experiment [3] was 14.7% [at 38 µM]. Besides, in experiment [4], the Potency was above 46 µM. Besides, the call in experiment [17], in experiment [18], in [13], in [14] and in experiment [15] was inactive.

In the case of `CCN1CCc2c(C#N)c(NCc3ccccc3)nc(NCCO)c2C1`, the activity change, negative = inhibition in experiment [1] is -9.55% [at 17.2 µM]; in experiment [2] it was -11% [at 17.2 µM]. Moreover, the activity, negative = inhibition in experiment [3] is -0.118% [at 17.2 µM]. In addition, in [4], the Potency was above 20.6 µM.

With `NC(=O)[C@@H]1CCCNC1`, the activity change, negative = inhibition was 9.79% in [1] and 6.45% in experiment [2]. Besides, the activity, negative = inhibition in experiment [3] was 14.3%. In addition, the Potency in experiment [4] is above 46 µM; in experiment [5], above 9.22 µM. Moreover, the Potency result in experiment [6] and in experiment [7] was “inactive” each time.
